ssDAF12 agonist = S. stercoralis DAF-12 activation, primary screen. HEK293 ssDAF-12/GRIP1 lit1-tk-luc reporter, luminescence; % of 3 µM dafachronic acid response. activation, % at 6.8 µM. 370,000 compounds, 1% hits;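 active means activation above the mean over all tested compounds plus 3 SD, cut at about 0.9% in these data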;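 further: 0% = DMSO-only wells and 100% = 3 µM delta7-dafachronic acid wells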
hgDAF-12 ag = agonists of H. glycines DAF-12 nuclear receptor; HEK293 GAL4-hgDAF12 UAS-luciferase reporter, agonist luminescence; normalized to butyrate control; 370,000 compounds, 1.8% hits; AID 687014; activation, % at 6.8 µM;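 active means activation above a cutoff set at the mean of all screened compounds plus 3 SD, cut at about 10% in these data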;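 further: 0% = DMSO wells and 100% = sodium butyrate wells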
DAX1 inh-1 = inhibits human nuclear receptor DAX1; P51843; 340,000 compounds, 0.99% hits; HEK293 Gal4-DAX1 luciferase reporter, luminescence; inhibition, % at 6.75 µM;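 active means inhibition above the mean over all tested compounds plus 3 SD, cut at about 4.2% in these data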;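 further: 0% = DAX1-transfected cells with DMSO and 100% = empty-vector control cells with DMSO; inhibition shows as a rise in luminescence from relieved DAX1 repression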
Target sequence (P51843 207-470 limits assumed): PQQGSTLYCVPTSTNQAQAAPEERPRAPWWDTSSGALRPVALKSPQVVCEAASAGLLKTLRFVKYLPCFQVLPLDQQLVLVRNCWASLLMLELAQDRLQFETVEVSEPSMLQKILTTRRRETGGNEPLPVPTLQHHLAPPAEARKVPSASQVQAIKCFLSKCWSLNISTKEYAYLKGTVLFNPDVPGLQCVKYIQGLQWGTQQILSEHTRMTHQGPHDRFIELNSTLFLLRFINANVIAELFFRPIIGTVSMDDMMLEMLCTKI
hcDAF12 agonist = H. contortus DAF-12 activation, primary screen; 370,000 compounds, 1.4% hits; AID 652067; HEK293 hcDAF-12 lit1-tk-luc reporter, luminescence; 0% DMSO, 100% Δ7-dafachronic acid; activation, % at 6.8 µM;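 active means activation above the mean of all tested compounds plus 3 SD, cut at about 5.5% in these data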;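 further: 100% = response to 3 µM Δ7-dafachronic acid high control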
DAX1 inh-2 = inhibitors of DAX1 repression of SF-1 activated StAR promoter; AID 652010; 370,000 compounds, 1.1% hits; inhibition, % at 6.8 µM; HEK293T StAR-luciferase reporter, SF-1/DAX-1 repression relief;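 active means inhibition above the mean over all tested compounds plus 3 SD, cut at about 3.6% in these data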;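 further: 0% = DAX-1 cells with DMSO and 100% = cells lacking DAX-1 with DMSO; higher inhibition means more luminescence from relief of DAX-1 repression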
Numbers without * were called inactive; x = no result shown. Sampled rows, rich in hits. Any-hit rate of the full collection: about 4.1%.

SMILES	ssDAF12 agonist	hgDAF-12 ag	DAX1 inh-1	hcDAF12 agonist	DAX1 inh-2
CC(NC(=O)C12CC3CC(CC(C3)C1)C2)C(=O)NN=Cc1ccc([N+](=O)[O-])o1 (centres undefined)	1.6*	-7.3	-1.3	0.6	-3.1
c1ccc(-c2noc(C34CC5CC(CC(C5)C3)C4)n2)nc1	0.9*	6.8	2.3	6.3*	0.8
COc1ccc(CCNC(=O)c2cc(-c3cccs3)on2)cc1OC	x	x	-0.3	x	x
COc1cccc(NC(=O)CN(C2=NC3CS(=O)(=O)CC3S2)c2cccc(C)c2)c1 (centres undefined)	1.2*	0.5	0.2	0.2	-0.2
O=C(CCc1ccccc1)Nc1cc2c(cc1Cl)OCCO2	1.2*	10.3	1.3	2.5	3.9*
COC(=O)C1=C(C)N(Cc2ccccc2C(F)(F)F)C(=NCc2cc(OC)c(OC)c(OC)c2)NC1c1ccccc1 (centres undefined)	-0.4	-1.7	x	-1.4	0.5
COC(=O)[C@H](Cc1ccccc1)N1C[C@@H](N2CCC[C@H]2C)CS1(=O)=O	-0.5	-1.7	x	-1.6	-0.5
COc1ccc(S(=O)(=O)Nc2ccc(C)cn2)cc1	-1.0	0.2	4.6*	-1.1	0.2
O=C(NC1CCCc2ccccc21)C1CCN(c2c3c(nc4ncnn24)CCC3)CC1 (centres undefined)	1.1*	-0.4	-1.2	-1.3	0.4
Cc1nn(-c2ccccc2)c(C)c1/C=N/O	-0.8	0.9	0.2	-0.9	0.2
O=C(C[C@@H]1CC[C@@H](NC(=O)Nc2cccc(F)c2)[C@@H](CO)O1)NCC1CCCCC1	-1.1	0.2	x	0.2	-1.1
Cc1cccc2c1CCC1CN(Cc3ccccc3)S(=O)(=O)N21 (centres undefined)	-1.9	-0.2	x	1.7	x
COc1cc(NC(=O)CC(C)C)ccc1NC(=O)c1ccco1	-1.0	4.6	4.4*	0.4	2.3
COc1cccc(OC)c1C(=O)NC(=S)NNC(=O)[C@H]1C[C@@H]1c1ccccc1	1.7*	2.7	-0.3	-1.2	-0.5
O=C(c1ccccc1C(=O)N1CCN(c2ccccc2)CC1)N1CCN(c2ccccc2)CC1	-0.3	-1.8	-0.1	-1.9	-0.5
CCc1ccc(/C(C)=N/NC(=O)c2c[nH]c3ccccc23)s1	1.1*	3.9	0.1	6.5*	0.5
N#CCCn1cc(/C=C/C(=O)O)c(-c2ccc(F)cc2)n1	-1.1	3.4	5.4*	5.2	2.4
CCCCC(=O)Nc1ccc(C(=O)NNC(=O)c2ccc(C)c(Br)c2)cc1	-1.3	0.2	-0.7	-1.2	0.0
CCCCCN1CCCCC(NC(=O)c2cc(OC)c(OC)c(OC)c2)C1=O (centres undefined)	-1.8	3.7	x	-0.8	-0.4
COc1ccc(-c2ccc3c(n2)CCCN3S(=O)(=O)c2ccccc2C)cc1	-1.7	-2.8	x	-2.5	-2.3
C[C@@H]1C=CCCO[C@]12C(=O)N(Cc1ccccc1C(F)(F)F)c1ccccc12	-1.6	-3.7	x	-2.5	-0.2
C=CCN(C)C(C#Cc1ccccc1)Cc1ccccc1 (centres undefined)	-1.6	-0.7	x	-0.8	x
O=C(NCCN1CCC(n2c(=O)[nH]c3ccccc32)CC1)c1cccnc1Cl	-1.0	2.1	x	-1.2	0.2
O=C(CSc1ncccn1)Nc1cccc2ccccc12	-0.6	3.3	0.0	6.2*	-0.2
O=C(c1ccco1)N1CCCC(Nc2ccc3c(c2)OCCO3)C1 (centres undefined)	-0.3	1.7	1.0	6.3*	1.7
SMILES	ssDAF12 agonist	hgDAF-12 ag	DAX1 inh-1	hcDAF12 agonist	DAX1 inh-2
CNc1ncnc2c1ncn2[C@H]1CN(CCN2CCOCC2)C[C@@H](CO)O1	-1.6	0.0	x	-0.6	0.2
c1ccc2c(c1)Cc1cc3ccccc3nc1-2	1.2*	15.0*	3.2	16.7*	2.0
CCOC(=O)[C@]12CCCCC/C=C\1N(CCc1ccc(Cl)cc1)C(=O)[C@H]2CC(=O)NCc1ccc(C)o1	-1.3	-0.7	x	-3.0	0.4
O=C(Cc1ccc(Cl)cc1)c1ccc(O)cc1	-1.0	6.5	4.9*	0.8	0.7
CCCN1CCN(CCCNC(=O)c2cc3c(=O)[nH]c4ccc(C)cc4c3s2)CC1	-0.2	-0.5	6.4*	-0.6	1.7
CCOC(=O)c1sc(NC(C)=O)cc1C	-1.0	2.4	-0.5	-0.4	0.1
COc1cccc(/C=C/C(=O)c2ccc3c(c2)OCCO3)c1OC	-0.7	10.5*	0.4	0.0	0.3
C[C@@H]1CCCCO[C@@H](CN(C)C(=O)CCC(F)(F)F)[C@@H](C)CN([C@H](C)CO)C(=O)c2cc(N(C)C)ccc2O1	-0.5	4.4	0.8	0.9	-0.9
OCCc1ccc(NCCc2cccs2)cc1	-0.5	10.9*	x	4.9	2.7
O=S(=O)(N1CCCCC1)n1c(Cc2ccccc2)nc2ccccc21	1.9*	-1.3	-0.1	-1.5	-0.5
Cc1ccc(N(CCC#N)C(=O)CSc2nc3ccccc3c(=O)[nH]2)cc1	-0.9	1.8	0.2	-1.5	3.7*
CCN(CC)C(=O)[C@H]1C[C@H](CC(=O)NCCN2CCOCC2)C(=O)N2CCc3c([nH]c4ccc(Cl)cc34)[C@]12C	-1.4	-3.9	-1.4	-2.5	1.2
Nc1ccn([C@@H]2O[C@H](C(=O)Nc3ccc(Oc4ccccc4)nc3)[C@@H](O)[C@H]2O)c(=O)n1	-1.0	0.6	x	0.9	0.6
CC1Cn2c(COc3ccccc3)nnc2S1 (centres undefined)	-1.4	-1.6	3.4	-1.2	-0.3
CC(C)c1nnc(NC(=O)c2cccs2)s1	-0.2	11.6*	-0.3	4.7	2.2
COc1cccc(-c2ccc(SCC(=O)NC3CCCCC3)nn2)c1	-1.3	0.9	0.3	-0.7	-1.3
C=CCC1(CC=C)CCCN1C(=O)C1CCC(=O)N(CCc2ccc(OC)cc2)C1 (centres undefined)	-0.6	12.9*	2.4	3.7	2.5
O=c1[nH]c(/C=C2\C=Nc3ccccc32)c(O)n1Cc1ccccc1F	-1.5	1.9	-1.6	1.5	-0.7
COC(=O)[C@H](C(C)C)N(Cc1cn(Cc2ccccc2)nn1)S(=O)(=O)c1ccc(F)cc1Br	-1.8	1.7	x	-2.6	-0.1
CC(C)(C)OC(=O)N1CCC(N[C@@H](Cc2c[nH]c3ccccc23)C(=O)NCCc2c[nH]c3ccccc23)(C(=O)NC2CCCCC2)CC1	-1.0	0.2	x	3.6	x
CCCOc1ccc(N2C(=O)CC(N3CCN(c4ccc([N+](=O)[O-])cc4)CC3)C2=O)cc1 (centres undefined)	-1.8	-1.9	5.2*	-4.2	-0.6
CCCCOCC1CN(CCCC)S(=O)(=O)c2c(Oc3ccc(C)cc3)cccc2O1 (centres undefined)	-0.5	-0.8	x	0.6	-0.9
CCCS(=O)(=O)NC(=O)C1(C)CCN(C(=O)Cc2ccc(F)cc2)C1 (centres undefined)	-1.1	1.0	x	0.1	-0.1
Cc1nc2ccccc2c(=O)n1N	-1.4	0.1	0.6	-0.6	0.6
CCOC(=O)NC(=O)CSc1nc(C)cc(C)c1C#N	-0.7	12.6*	-1.1	3.1	3.5
O=S(=O)(NCCCc1ccccc1)c1ccc(Cl)cc1	-0.7	-3.4	-0.8	0.9	-0.2
CSc1nnc2c3cc(F)ccc3n(C)c2n1	1.0*	5.7	0.3	5.5	0.0
Cn1c(-c2cccs2)nc2ccccc21	-0.2	11.4*	0.3	2.4	2.2

Assay outcomes from PubChem.
